Assay outcomes deposited in PubChem by several laboratories.
KCC2 mod – KCC2 (human) Cl- transport modulation; B-score of Tl+ flux slope (higher = more flux/activation; lower = inhibition) at 10 µM; actives 2.2% (n = 190,000); KCC2 cells, thallium flux FluoZin-2 fluorescence; AID 1456;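 active = thallium flux slope and its plate-corrected score both differing from the plate sample mean at a set confidence after two filtering rounds, in either direction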;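 also: slope of fluorescence scaled to starting intensity during 10 to 20 s after thallium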
Target sequence (Q9H2X9 whole entry, looked up): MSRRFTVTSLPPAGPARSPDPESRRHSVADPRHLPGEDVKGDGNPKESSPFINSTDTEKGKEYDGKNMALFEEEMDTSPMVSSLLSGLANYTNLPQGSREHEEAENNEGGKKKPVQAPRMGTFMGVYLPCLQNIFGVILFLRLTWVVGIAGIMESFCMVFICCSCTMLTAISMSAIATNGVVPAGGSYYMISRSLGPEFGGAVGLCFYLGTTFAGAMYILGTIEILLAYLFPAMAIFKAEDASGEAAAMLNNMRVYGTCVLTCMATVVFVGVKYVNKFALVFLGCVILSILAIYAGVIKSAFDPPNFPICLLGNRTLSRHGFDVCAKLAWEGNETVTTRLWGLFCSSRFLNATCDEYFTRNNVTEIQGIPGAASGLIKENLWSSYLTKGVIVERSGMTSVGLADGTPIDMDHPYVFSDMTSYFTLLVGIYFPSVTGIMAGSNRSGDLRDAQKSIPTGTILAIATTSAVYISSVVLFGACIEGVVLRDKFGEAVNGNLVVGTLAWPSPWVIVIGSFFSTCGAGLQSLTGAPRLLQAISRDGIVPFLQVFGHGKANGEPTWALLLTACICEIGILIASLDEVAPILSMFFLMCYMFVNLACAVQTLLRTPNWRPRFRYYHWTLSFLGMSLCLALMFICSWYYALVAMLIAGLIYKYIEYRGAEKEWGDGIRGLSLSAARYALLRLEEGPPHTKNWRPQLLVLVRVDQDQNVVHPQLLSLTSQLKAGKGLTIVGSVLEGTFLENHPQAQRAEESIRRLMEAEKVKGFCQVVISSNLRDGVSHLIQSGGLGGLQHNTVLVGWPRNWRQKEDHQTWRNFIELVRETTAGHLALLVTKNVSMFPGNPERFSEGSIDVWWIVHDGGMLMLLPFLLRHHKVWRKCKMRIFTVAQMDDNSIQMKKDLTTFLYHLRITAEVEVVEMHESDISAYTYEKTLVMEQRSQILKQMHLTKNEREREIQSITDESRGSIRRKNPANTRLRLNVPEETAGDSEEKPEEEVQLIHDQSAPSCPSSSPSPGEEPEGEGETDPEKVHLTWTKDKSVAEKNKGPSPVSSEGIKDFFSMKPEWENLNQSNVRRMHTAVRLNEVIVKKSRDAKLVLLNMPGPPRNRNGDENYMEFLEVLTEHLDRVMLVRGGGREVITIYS
WT yeast gro inh – growth inhibition of WT yeast, mitochondrial fusion screen | mitochondrial fusion phenotypic screen, WT strain | inhibition, % at 10 µM | actives 2.1% (n = 190,000); in the data active = inhibition above about 58%; tested in S. cerevisiae
ROMK primary – modulators of human ROMK potassium channel. Tet-inducible ROMK, thallium flux fluorescence; actives lie on both sides. B-score at 10 µM. actives 2% (n = 130,000). AID 1918;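 active = signal ratio slope over the read window, or its plate-corrected B-score, at least 3 SD from the plate mean, either direction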;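 also: B-score of the F/F0 ratio slope over 7 to 12 s after thallium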
L major viab – reduces viability of Leishmania major promastigotes; AID 1063; resazurin fluorescence viability; inhibition, % at 10 µM; actives 9% (n = 200,000); in the data active = inhibition above about 50%;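 also: promastigotes grown with compound for 44 hours at 28 °C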
Ins promoter up – MIN6 insulin promoter up-regulation. actives 0.3% (n = 190,000). MIN6 insulin promoter-GFP reporter, high-content imaging; stronger effect = higher value. z-score at 5 µM;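 active = z-score above 3 at 5 µM with at least 500 cells counted in the well; inconclusive = wells under 500 cells, flagged as cytotoxic or low count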
INS promoter inh – TRM-6 insulin promoter activity inhibition; TRM-6 cells (human fetal islet line), insulin promoter-eGFP reporter, imaging; reporter expression induced with tamoxifen; inhibition, % at 2 µM; actives 0.9% (n = 130,000);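 active = inhibition above the mean plus 3 SD, with well images judged a real hit on visual review, cut at about 60% in these data, passing the limit was not always enough; inconclusive = inhibition over the cutoff but images rejected on review; inactive = inhibition not above the cutoff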
Lmaj promast 1uM – inhibitors of Leishmania major promastigote growth, repeat at 1 uM; shares compounds with L major viab; L. major promastigote growth, resazurin fluorescence, 48 h; inhibition, % at 1 µM; actives 13% (n = 1,100);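 active = inhibition above about 50% in both repeat tests, limit read from the data; inconclusive = one repeat under the set limit, the other over it; inactive = both repeats under the set limit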
Large screens that a line does not name were inactive (follow-up assays come after a bar, where shown). Only some compounds are listed: those with a hit (about 12% of all), similar ones and a draw of the others.

COc1ccccc1CN=c1c([N+](=O)[O-])nn(-c2ccc3c(c2)OCCO3)n1O	L major viab 98 | Lmaj promast 1uM inactive
CCC(C)NCCOc1ccc(Br)cc1 (stereo not given)	L major viab 82 (no result: KCC2 mod, Ins promoter up) | Lmaj promast 1uM inactive
O=C(Oc1cc(=O)oc2ccccc12)c1cccnc1Cl	none
O=C(NCCc1c[nH]c2ccccc12)/C(=C\c1cccnc1)NC(=O)c1ccco1	L major viab 61 | Lmaj promast 1uM inactive
COc1ccc(NC(=O)Cc2ccc(-c3ccccc3)cc2)cn1	none (no result: INS promoter inh)
Cc1ccc(S(=O)(=O)N2CCN(CC(=O)Nc3ccc4c(c3)CCC4)CC2)cc1C	none
O=c1[nH]cc([N+](=O)[O-])cc1Br	L major viab 61.4 | Lmaj promast 1uM inactive
CCn1cc[n+](C)c1P(c1ccccc1)c1ccccc1	L major viab 98 | Lmaj promast 1uM inactive
CCOC(=O)c1nc2ccccc2s1	none (no result: KCC2 mod, INS promoter inh)
CC(C)(C)c1cc(CSC(=S)NC2CCS(=O)(=O)C2)c(Br)c(C(C)(C)C)c1 (stereo not given)	L major viab 95.2 (no result: ROMK primary, INS promoter inh) | Lmaj promast 1uM inactive
CC(=O)Nc1cccc(C(=O)/C=C/c2cccs2)c1	L major viab 93 (no result: ROMK primary) | Lmaj promast 1uM inactive
CCN(CC)CCCOc1nc(C)nc2c1oc1ccccc12	L major viab 75 (no result: KCC2 mod) | Lmaj promast 1uM inactive
O=C(Cn1cc2c(n1)CCCCC2)NC1CCCCCC1	none (no result: ROMK primary, Ins promoter up, INS promoter inh)
COc1ccc(-c2nnc3sc(-c4c(OC)cccc4OC)nn23)cc1	none (no result: KCC2 mod, WT yeast gro inh, L major viab, Ins promoter up, INS promoter inh)
COc1ccc(C(=O)O/N=C(\N)Cc2ccc(Cl)cc2)cc1OC	L major viab 66 (no result: ROMK primary, INS promoter inh) | Lmaj promast 1uM inactive
COc1ccccc1NC(=O)CN1CCC(C(=O)c2ccc(F)cc2)CC1	L major viab 70.7 (no result: ROMK primary) | Lmaj promast 1uM inactive
COc1ccc2nc(N3C(=O)/C(=C/c4ccccc4)NC3=S)sc2c1	KCC2 mod 76, L major viab 61 (no result: ROMK primary) | Lmaj promast 1uM inactive
CC(C)(C)c1ccc(C(=O)N2CCN(c3nc4ccccc4o3)CC2)cc1	none (no result: ROMK primary, INS promoter inh)
N#Cc1ccc(NC(=S)Nc2ccccc2)cc1	L major viab 62 | Lmaj promast 1uM inactive
COC(=O)c1cc(OC)c(OC)cc1NC(=O)C(C)Sc1ccc(C)cc1 (stereo not given)	none (no result: KCC2 mod, ROMK primary)
Cc1ccc(C)c(NS(=O)(=O)c2cc(C(=O)Nc3ccccc3-c3ccccc3)ccc2C)c1	none (no result: KCC2 mod, ROMK primary)
O=C1c2ccccc2C(=O)C12Cc1ccccc1N1CCN(c3ccccc3)CC12 (stereo not given)	L major viab 65.1 (no result: ROMK primary) | Lmaj promast 1uM 67.1
COc1ccc(N(C(=O)COc2cccc(C)c2)S(=O)(=O)c2ccc(C)cc2)cc1	L major viab 51.9 | Lmaj promast 1uM inactive
c1ccc(CNc2nc(-c3cccs3)nc3ccccc23)cc1	WT yeast gro inh 71, L major viab 99 | Lmaj promast 1uM 59
COc1ccc(OC)c(S(=O)(=O)Nc2ccc(Oc3ccccc3)cc2)c1	WT yeast gro inh 63.5, L major viab 66.5, Ins promoter up inconclusive (no result: ROMK primary) | Lmaj promast 1uM inactive
COc1ccc(-n2cc(CNCCc3cscn3)c(-c3ccccc3Cl)n2)cc1	none (no result: Ins promoter up, INS promoter inh)
Cc1cc(/C=N\NC(=O)COc2cccc3cccnc23)c(C)n1-c1ccccc1	none
O=C(COc1ccccc1C(=O)N/N=C\c1ccc(O)c(O)c1)N/N=C/c1ccc(O)c(O)c1	none (no result: INS promoter inh)
Cc1csc(NC(=O)CSc2nnc(-c3ccc(S(=O)(=O)N4CCCC4)cc3)o2)n1	L major viab 99 (no result: ROMK primary, Ins promoter up) | Lmaj promast 1uM inactive
Cc1ccc(-n2nc3ccc(N)cc3n2)cc1	L major viab 84 (no result: ROMK primary) | Lmaj promast 1uM inactive
Cc1ccc(/C=C(\NC(=O)c2ccccc2)C(=O)NCCc2ccccn2)o1	none (no result: ROMK primary)
S=c1[nH]nc(-c2cc(-c3ccco3)[nH]n2)n1-c1cccc2ccccc12	L major viab 98 (no result: ROMK primary) | Lmaj promast 1uM inactive
Nc1nnc(-c2cn(-c3ccccc3)nc2-c2ccccc2)o1	L major viab 55 (no result: ROMK primary) | Lmaj promast 1uM inactive
CCCNCC1C(Oc2ccc(Cl)cc2)C(=O)N1c1ccccc1C (stereo not given)	L major viab 91 | Lmaj promast 1uM inactive
CCOc1ccccc1C1C(C(N)=O)=C(C)Nc2nc(-c3ccccc3Cl)nn21 (stereo not given)	none (no result: INS promoter inh)
COc1cc(NC(=O)c2cc(-c3cccc(O)c3)on2)cc(OC)c1OC	none (no result: ROMK primary, INS promoter inh)
CCOC1(OCC)C(c2ccc(Cl)cc2)C(C#N)(C#N)C1(OCC)OCC (stereo not given)	WT yeast gro inh 65, L major viab 100 (no result: Ins promoter up) | Lmaj promast 1uM inactive
COc1ccc(N(CC(=O)NCc2ccccc2)S(=O)(=O)c2c(C)nn(C)c2C)cc1	none (no result: ROMK primary, INS promoter inh)
CCCc1cc(=O)n2[nH]c(C)c(-c3ccccc3)c2n1	none (no result: INS promoter inh)
COc1ccc2nc(-c3ccccc3)[nH]c2c1	L major viab 68.8 (no result: WT yeast gro inh) | Lmaj promast 1uM inactive
CCn1c(SCC(=O)NCC2CCCO2)nnc1-c1ccc(S(=O)(=O)N2CCN(C)CC2)cc1 (stereo not given)	none (no result: Ins promoter up)
CC(=O)c1sc2nsc(SCCN3CCOCC3)c2c1N	none (no result: WT yeast gro inh, ROMK primary, L major viab, INS promoter inh)
COc1nc(NCCO)nc(Nc2ccc([N+](=O)[O-])cc2)n1	none (no result: ROMK primary)
COc1ccc(C(CCNCc2ccc(N(C)C)cc2)C(C)C)cc1 (stereo not given)	none (no result: WT yeast gro inh, ROMK primary, L major viab, INS promoter inh)
COc1ccc(/C=N/NC(=O)c2cccc([N+](=O)[O-])c2)cc1OS(=O)(=O)c1ccc(C)cc1	L major viab 87.5 (no result: INS promoter inh) | Lmaj promast 1uM inactive
O=C(O)CC1CCC(=C(Cl)Cl)C1 (stereo not given)	L major viab 95 (no result: ROMK primary, INS promoter inh) | Lmaj promast 1uM inactive
Cc1ccc(OCC(=O)NCC(=O)Nc2ccc(F)c(F)c2F)c([N+](=O)[O-])n1	none (no result: INS promoter inh)
O=C(Cn1cccc1)Nc1ccc(F)cc1F	none (no result: INS promoter inh)
C#CCSc1nsc(SCC#C)c1C#N	L major viab 94.4 (no result: ROMK primary) | Lmaj promast 1uM inactive
C1=CN2CCC1C(c1ccccc1)C2 (stereo not given)	L major viab 79 (no result: ROMK primary) | Lmaj promast 1uM inactive
O=C(Oc1ccc(Cl)c2cccnc12)c1cccc([N+](=O)[O-])c1	L major viab 99 (no result: ROMK primary) | Lmaj promast 1uM inactive
CCOC(=O)c1sc(NC(=O)CN2CCCC2)c(C(=O)OCC)c1C	L major viab 93 | Lmaj promast 1uM inactive
Cc1nnc(Sc2nc3ccccc3o2)c2ccccc12	L major viab 64 (no result: KCC2 mod, ROMK primary) | Lmaj promast 1uM inactive
CCN(CC)S(=O)(=O)c1ccc(NN=C2CCN(C(C)C)CC2)c([N+](=O)[O-])c1	none (no result: WT yeast gro inh, ROMK primary, L major viab, INS promoter inh)
CSc1ccccc1N=CC1=C(O)CC(C)(C)CC1=O	none (no result: ROMK primary)
Cc1ccc(N2CN(Cc3cccnc3)CNC2=S)c(C)c1	L major viab 85.7 (no result: INS promoter inh) | Lmaj promast 1uM inactive
Cc1cc(-c2c(C)[nH]n(-c3ccc(Cl)cc3)c2=O)n(-c2ccccc2)n1	none (no result: ROMK primary)
CN(C)CC(C)(C)NS(=O)(=O)c1ccc(Cl)cc1	none (no result: ROMK primary, INS promoter inh)
C=CCn1c(-c2ccccc2)nc(=S)c2c1CC(C)(C)OC2	none (no result: ROMK primary)
C=CCN(CCNP(=O)(OCC)OCC)CP(=O)(OCC)OCC	none (no result: ROMK primary)
Cc1ccc(-c2csc3ncnc(Oc4ccc5c(C)cc(=O)oc5c4)c23)cc1	none (no result: ROMK primary)
CC(C)(C)c1ccc(-c2ncccc2O)cc1	L major viab 100.3 (no result: INS promoter inh) | Lmaj promast 1uM 82.5
